Compound activity: PubChem BioAssay, several laboratories
VHR inh abs: VHR1 phosphatase inhibitors, primary screen, biochemical, absorbance, uHTS; recombinant VHR phosphatase, pNPP absorbance; AID 1654, 2009; hit rate 0.52% among 290,000; inhibition, % at 13.3 µM; Dual specificity protein phosphatase 3 (Homo sapiens), P51452; in the data active means inhibition above about 50%
Target sequence (P51452 whole entry, looked up): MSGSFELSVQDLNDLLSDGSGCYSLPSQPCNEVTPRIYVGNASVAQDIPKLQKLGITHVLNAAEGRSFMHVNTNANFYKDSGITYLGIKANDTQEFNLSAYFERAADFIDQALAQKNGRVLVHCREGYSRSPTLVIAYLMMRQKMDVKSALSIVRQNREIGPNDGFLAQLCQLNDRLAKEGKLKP
3CLpro inhibitor: SARS-CoV 3CLpro protease inhibitors, primary screen, biochemical, quenched FRET; hit rate 0.14% among 290,000; Replicase polyprotein 1ab (Severe acute respiratory syndrome coronavirus), P0C6X7; inhibition, % at 6 µM; recombinant SARS-CoV 3CLpro, quenched FRET peptide cleavage; AID 1706, 2009; in the data active means inhibition above about 12%
SSB-PriA inh: inhibitors of Klebsiella pneumoniae PriA binding to SSB C-terminal tail, primary screen, biochemical, AlphaScreen. inhibition, % at 33 µM. hit rate 0.6% among 430,000. AlphaScreen SSBct-PriA binding, biotinylated peptide. PriA–SSB C-terminal tail interaction (Klebsiella pneumoniae). AID 1272365, 2023; in the data active means inhibition mostly above about 37%, no sharp cut-off; inactive means mostly below about 20%;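 further: plate controls were negative control peptide for no effect and reference peptide for full effect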
Mtb hypoxia rep: PubChem AID 1159583. fluorescence inhibition, % (concentration not given with the values). hit rate 0.1% among 300,000. M. tuberculosis hypoxia-regulated fluorescent reporter, fluorescence; in the data active means fluorescence inhibition mostly above about 23%, no sharp cut-off; inactive means mostly below about 17%
CCHFV vOTU inh: CCHFV vOTU protease inhibitors, primary screen, biochemical, Pep-AMC substrate, fluorescence | hit rate 0.55% among 370,000 | inhibition, % at 11.5 µM | AID 651958, 2012; in the data active means inhibition above about 30%; further: 0% = vehicle wells with enzyme and 100% = no enzyme wells
* = called active by the depositor; i = inactive; . = no result shown; ! = not confirmed by another sample. Hits are enriched below; roughly 1.3% of the tested compounds scored in any of these assays.

SMILES	VHR inh abs	3CLpro inhibitor	SSB-PriA inh	Mtb hypoxia rep	CCHFV vOTU inh
COc1cccc(C(=O)N(CCN(C)C)c2nc3c(F)cc(F)cc3s2)c1	.	.	4.0	.	.
Cc1cc(=O)oc(C)c1C(=O)NCC(C)NC(=O)c1c(C)cc(=O)oc1C (stereo not given)	54.3*	-3.1	-9.7	2.3	-6.7
COc1ccc(C)cc1NC(=O)CS(=O)c1ncc(-c2ccccc2)n1C (stereo not given)	.	.	79.0*	.	.
Oc1cc(Nc2cccnc2)cc2cccnc12	.	.	89.1*	7.6	6.1
COc1ccc(Nc2ccc3c(c2)=NC2(CCCCC2)[N+]=3[O-])cc1	16.5	-0.9	65.3*	16.5	18.9
CCOC(=O)Cc1csc(NC(=O)c2coc(NC(=O)c3cnccn3)n2)n1	.	.	7.0	.	.
CC1CCCC(C)N1C(=O)COC(=O)c1cccnc1Cl (stereo not given)	.	.	1.9	33.8*	21.6
CCCCCCSCc1ccc(O)c2ncccc12	.	.	82.8*	.	.
Cc1nn(C)cc1C=NCCOCc1ccccc1	51.5*	1.1	2.4	7.3	-4.2
Oc1ccc(CSC2CCCCC2)c2cccnc12	.	.	69.2*	.	.
CCCCCc1cc(=O)oc2c(C(CCN3CCCC3)c3ccc(N(C)C)cc3)c(OC)cc(OC)c12 (stereo not given)	-11.7	.	49.6*	18.5	8.1
O=C(C1=CC(c2ccc3c(c2)OCO3)CC(OCc2ccc(CO)cc2)O1)N1CCCCCCC1 (stereo not given)	.	.	.	0.2	.
COc1cc(/C=C/CN2CCC(Oc3ccc(C(=O)N4CCCC4)cc3)CC2)ccc1O	-16.6	5.9	4.2	1.9	-5.3
CC(Nc1cccc2ccccc12)C(=O)NN=Cc1ccccn1 (stereo not given)	.	.	85.1*	-4.9	.
CN(C)c1nccc(CNS(=O)(=O)c2cccs2)n1	.	.	-4.0	.	.
CCOc1ccccc1C(=O)NCCn1ccnc1-c1ncccn1	.	.	55.0*	.	.
CC(=O)Nc1ccc(N/C=C/C(=O)c2ccco2)cc1	-15.6	0.9	5.2	3.3	-0.1
C=C(C)C1CC=C(C)C(=NNc2ccccc2[N+](=O)[O-])C1 (stereo not given)	.	.	40.7*	11.3	.
Nc1ccc(C2(c3ccc(N)cc3)C(=O)Nc3ccccc32)cc1	52.7*	-0.4	12.9	5.4	-13.6
CN1C(=O)c2cc(NC(=O)Cc3cccc4ccccc34)ccc2Oc2ccccc21	.	.	-9.0	.	.
Oc1cc(Nc2ccncc2)cc2cccnc12	.	.	103.9*	4.4	13.9
O=C(c1cc2cc([N+](=O)[O-])ccc2oc1=O)n1cccn1	24.7	3.2	56.4*	-6.4	-0.6
CC(C)NC(=O)COc1coc(CN2CCN(Cc3ccccc3)CC2)cc1=O	53.4*	-3.9	-28.1	2.2	11.0
Nc1c(Cl)ncnc1NN=Cc1ccc2ccccc2n1	.	.	54.4*	-7.6	.
O=C(C1CCCN(S(=O)(=O)c2cccc3nsnc23)C1)N1CCc2ccccc21 (stereo not given)	17.9	2.8	-1.4	5.6	10.9
SMILES	VHR inh abs	3CLpro inhibitor	SSB-PriA inh	Mtb hypoxia rep	CCHFV vOTU inh
CCCN1CCCc2cc(CCNC(=O)C(=O)Nc3ccccc3OCC)ccc21	.	.	58.0	.	.
O=[N+]([O-])c1cccc(-c2csc(=Nc3ccccc3)n2N2CCOCC2)c1	.	.	64.0*	.	.
CN(C)CC(C)(C)CNC(=O)C1CCN(CCCc2ccccc2)CC1	55.0*	-3.5	-6.1	-0.6	1.8
Cc1nn(C)c(C(=O)NN=Cc2ccccn2)c1[N+](=O)[O-]	.	.	10.8	-3.0	.
Cc1cc(NC(=O)C(=O)c2c(C)[nH]c3ccccc23)n(-c2nc3c(cnn3-c3ccccc3)c(=O)[nH]2)n1	.	.	6.0	.	.
Cc1ccc(S(=O)(=O)/N=C2/C=C(C3C(=O)CC(C)(C)CC3=O)C(=O)c3ccccc32)cc1	-9.9	-2.3	.	.	108.0*
O=C(C1CCC(CNS(=O)(=O)c2cccc3cccnc23)CC1)N1CCc2ccccc21 (stereo not given)	54.5*	0.7	0.9	.	1.7
C=CCC(CC(=O)N(CCO)Cc1ccccc1)C(=O)NC(COC(=O)C(CC=C)CC(=O)OC(C)(C)C)c1ccccc1 (stereo not given)	.	.	.	-1.1	.
O=C(CC1SC(=O)N(Cc2ccccc2)C1=O)Nc1nccs1 (stereo not given)	52.9*	3.5	-17.9	.	16.0
COc1ccc(S(=O)(=O)N2CCC(C(=O)Nc3cccc(-c4nc5ccccc5[nH]4)c3)CC2)cc1	.	.	-10.0	.	.
COc1ccc(C(=O)CN2CCN(CCN3C(=O)c4cccc5cccc(c45)C3=O)CC2)cc1	.	.	62.0*!	4.9	-7.6
COc1cc(CCC(=O)N2CCN(c3ccc([N+](=O)[O-])cc3)CC2)cc(OC)c1OC	56.9*	-2.5	4.2	-5.4	0.5
COc1cc2[nH]c3c(=O)n(CCC(=O)N4CCN(c5ccccc5OC)CC4)cnc3c2cc1OC	.	.	-15.0	.	.
CC1(C)C(C(=O)N2CCN(C(=O)c3ccccc3)CC2)C1(C)C	57.5*	-4.4	0.7	-8.2	0.1
Cc1cc2ncc3c(n2n1)CCN(C(=O)c1ccc(Cl)s1)C3	.	.	-8.0	.	.
CC1CCc2c(sc3c2C(=O)NC(c2ccccn2)N3)C1 (stereo not given)	.	.	66.7*	.	.
COc1ccc(NC2=C(NC(C)=O)C(=O)c3ccccc3C2=O)cc1	-7.6	-1.6	8.3	2.1	3.7
COc1ccc(NS(=O)(=O)c2ccc(OC)c(N(C)S(=O)(=O)c3ccc(Cl)cc3)c2)cc1	-0.5	2.5	1.7	8.9	11.9
Cc1cc(NC(=O)c2cccc(S(C)(=O)=O)c2)no1	.	.	-9.0	.	.
COc1ccc(Cn2c(C3CCCCC3)nc3c(c(=O)c4ccccc4n3C)c2=O)cc1	54.1*	-4.4	-5.2	6.3	.
O=C(Cc1ccc(Cl)cc1)NCc1cc(-c2ccccc2)on1	.	.	-6.0	.	.
Cc1ccc(C(=O)N2CCN(Cc3nc(C4CC4)cs3)CC2)cc1C	.	.	-14.0	.	.
COc1ccc(C(=O)N2CCN(c3nccn3-c3ccc(C)cc3)CC2)c(OC)c1	.	.	38.0*	.	.
COc1ccccc1CNc1ncnc2c1cnn2-c1ccccc1	25.8	.	46.1*	7.2	16.0
CSc1cccc(-c2nnc(NC(=O)c3cc4c(ccc5ccccc54)oc3=O)o2)c1	.	.	-5.0	.	.
SMILES	VHR inh abs	3CLpro inhibitor	SSB-PriA inh	Mtb hypoxia rep	CCHFV vOTU inh
CCCN(CCC)CCCNC(=O)c1ccc(CS(=O)(=O)c2c(Cl)cccc2Cl)o1	54.7*	-2.7	-4.5	-8.6	-7.8
CC[n+]1c(/C=C/C=C/c2ccc(N(C)C)cc2)sc2ccccc21	3.5	-3.8	60.7*	23.8	15.5
Nc1ccccc1-c1ccccc1N	-3.9	-0.3	-2.9	11.5	-2.9
CC(C)CS(=O)(=O)C1CCN(C(=O)c2ccc(-c3ccsc3)cc2)CC1	.	.	-1.0	.	.
Cc1cc(C)c2nc(N(CCCN(C)C)C(=O)c3ccc4c(c3)OCCO4)sc2c1	.	.	0.8	11.1	5.7
COc1cc2c(cc1OC)[C@@H](NC(=O)CCC1CCCCC1)[C@H](O)C2	.	.	-2.6	5.1	-3.6
CCOC(=O)c1c(C)c(C(=O)Nc2ccccc2)c(C)n1CC	-7.3	4.7	-7.8	1.3	-7.4
COc1ccc(OC)c2sc(N(Cc3ccccn3)C(=O)c3ccccc3Oc3ccccc3)nc12	.	.	-5.0	.	.
Cc1noc(-c2ccsc2NC(=O)COc2ccc(Cl)cc2Cl)n1	.	.	-14.0	.	.
Cn1cc(C(c2ccccn2)c2cn(C)c3ccccc23)c2ccccc21	-32.1	5.6	50.0*	0.1	5.6
O=C(NCc1ccccc1F)c1ccc(S(=O)(=O)Nc2cccc(C(F)(F)F)c2)cc1	-2.7	1.3	-16.4	11.1	20.0
O=C(O)[C@@H]1CCCC[C@@H]1C(=O)N1CCc2ccccc2C1CN1C(=O)c2ccccc2C1=O (stereo not given in full)	3.1	4.8	54.8*	.	9.1
COc1cc(/C=N/N2CCCCC2)cc([N+](=O)[O-])c1O	59.6*	-1.4	.	.	14.8
